The list is not random: actives were taken first. Their share in the collection is about 4.2%.
VDR inh: Inhibitors of the vitamin D receptor (VDR): qHTS; Vitamin D3 receptor (Homo sapiens), P11473; VDR-SRC2-3 peptide fluorescence polarization, 2 h; Potency, µM, for the others: max response, negative = inhibition, actives largely listed as inhibitors; actives 0.93% (n = 400,000); AID 504847, 2011
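The screen uses fluorescence polarization to detect compounds that interfere with recruitment of the SRC2-3 coactivator peptide to VDR; plates are read after 2 h at room temperature.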
PLK1 PBD block: qHTS for Inhibitors of PLK1-PDB (polo-like kinase 1 - polo-box domain): Primary Screen | Plk1 PBD binding of FITC phosphopeptide, fluorescence polarization | Potency, µM, for inactives: max response, negative = inhibition, hits mostly inhibitors | AID 720504, 2013 | Serine/threonine-protein kinase PLK1 (Homo sapiens), P53350 | actives 2.8% (n = 360,000); note: series mostly up to about 57 µM; nearly all actives have a fitted effect of over 65% in size
Target sequence (P53350 whole entry, looked up, the tested form may be a part): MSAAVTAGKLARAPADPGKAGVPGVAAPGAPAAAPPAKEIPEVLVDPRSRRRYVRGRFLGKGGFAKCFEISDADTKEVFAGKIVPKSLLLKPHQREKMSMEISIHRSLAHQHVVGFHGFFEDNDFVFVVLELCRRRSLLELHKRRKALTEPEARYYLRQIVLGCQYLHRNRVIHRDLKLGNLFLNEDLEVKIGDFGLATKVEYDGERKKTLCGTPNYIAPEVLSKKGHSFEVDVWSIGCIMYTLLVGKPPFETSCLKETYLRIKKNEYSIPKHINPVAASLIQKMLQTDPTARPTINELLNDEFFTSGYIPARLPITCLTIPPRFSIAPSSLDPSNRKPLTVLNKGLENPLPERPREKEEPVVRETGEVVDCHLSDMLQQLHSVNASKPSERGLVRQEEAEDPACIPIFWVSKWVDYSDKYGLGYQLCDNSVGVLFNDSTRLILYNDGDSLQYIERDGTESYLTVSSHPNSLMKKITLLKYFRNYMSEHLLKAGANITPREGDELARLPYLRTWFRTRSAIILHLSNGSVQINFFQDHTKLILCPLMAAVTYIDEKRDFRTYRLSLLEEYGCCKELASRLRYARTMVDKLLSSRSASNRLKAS
ALOX12 inh: Primary qHTS assay for inhibitors of human arachidonate 12S-lipoxygenase (ALOX12): Round 2. purified 12hLO, xylenol orange hydroperoxide absorbance. actives 1.1% (n = 580,000). Potency, µM (top dose mostly 108 µM), inactives show top-dose activity change, negative = inhibition, usual class: inhibitors. Polyunsaturated fatty acid lipoxygenase ALOX12 (Homo sapiens), P18054
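Purified human 12hLO (150 nM final) in 25 mM Hepes, 0.01% Triton X-100, pH 7.0 was preincubated 15 min at room temperature with compound. Then 40 uM arachidonic acid was added, 30 min. Hydroperoxide was read by Fe-XO absorbance ratio 573/405 nm.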
Sfp inh: qHTS Assay for Inhibitors of Bacillus subtilis Sfp phosphopantetheinyl transferase (PPTase); actives 3.5% (n = 310,000); AID 1490, 2009; Biochemical Sfp PPTase activity, qHTS; Potency, µM, inactives show largest response in the series, negative = inhibition, usual class: inhibitors;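 note: the enzyme is Sfp with the accession as filed and its product quenches rhodamine fluorescence; 0% = enzyme reaction without inhibitor and -100% = no enzyme wells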
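Reaction rates are the 30-min fluorescence difference (ex 525, em 598 nm) in wells containing 15 nM Sfp, 5 uM rhodamine-CoA and 12.5 uM BHQ-2-YbbR at pH 7.6 with 10 mM MgCl2.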
Starred values were filed as active, the others as inactive; ? = inconclusive; . = no result given; [ ] = dose if it differs, or a comment. Calls come from the whole dose curve; as a rule, active = well fitted curve in the direction sought with a large enough effect; inconclusive = small, poorly fitted or top-dose-only effect, or another doubt; inactive = no such curve, though single readings can be large; an effect the other way counts as inactive or inconclusive. Unless noted, % is set by controls: 0 for no effect and ±100 for the full control effect; potency is the fitted concentration of half-maximal effect.

SMILES | VDR inh | PLK1 PBD block | ALOX12 inh | Sfp inh
O=C(/C=C/c1cccnc1)c1ccccc1O | ? | -21.2% | -1.3% | 44.7µM*
CC(C)(C)c1ccc(OCCNCc2ccccc2)cc1 | -4.2% | -3.6% | ? | -19.1%
Cc1ccc(-n2ncc3c(=O)[nH]c(SCC(=O)N4CCOCC4)nc32)cc1 | -0.4% | -1.5% | ? | 25.9%
O=C(NCc1ccco1)c1ccc(Oc2ccccc2)cc1 | 3.7% | -6.7% | 0.0% | 79.4µM*
CC(=O)N1c2ccc(S(=O)(=O)NCCC(=O)N3CCCC(C)C3)cc2CC1C (stereo not given) | ? | 23.8µM* | -3.8% | 23.0%
O=C(CCc1nc2ccccc2c(=O)[nH]1)OCC(=O)N1CCc2ccccc21 | -6.8% | -0.6% | 0.6% | 4.2%
CC(Sc1nc(N)c2c3c(sc2n1)CSC(C)(C)C3)C(=O)Nc1ccccc1 (stereo not given) | 39.8µM* | 8.44µM* | -19.8% | -0.6%
COc1cccc(NC(=S)N(CCCN2CCCC2)Cc2cccn2Cc2ccc(Cl)cc2)c1 | -11.3% | -0.3% | -17.7% | 6.6%
Cc1ccc(C(=O)C(NC(=O)c2ccco2)Nc2sc3c(c2C(N)=O)CCCC3)cc1 (stereo not given) | . | . | . | 79.4µM*
CCOC(=O)c1c(NC(=O)C2=C(C)NC(=S)NC2c2ccc(C)cc2)sc(C)c1C (stereo not given) | -22.8% | ? | 17.8µM* | 20µM*
Oc1ccc2cc(Br)ccc2c1CN1CCCC1 | 23.4% | ? | ? | 10.6%
O=C(O)CSc1ncnc2c1sc1nc(-c3ccccc3)c3c(c12)CCC3 | -10.9% | 29.9µM* | 2.0% | 4.9%
Cc1cc(C)nc(SCc2nnc(SCC(=O)Nc3ccccc3C)n2Cc2ccco2)n1 | 0.3% | -14.2% | ? | 50.1µM*
O=C(O)C(=O)/C(=C\c1cccc2ccccc12)c1ccc2ccccc2n1 | 1.5% | 67µM* | 0.0% | -2.9%
CN(C)CCCNc1cc(C(C)(C)C)nc2c(-c3ccc(Cl)cc3)cnn12 | 3.0% | 2.8% | 0.0% | 31.6µM*
CCOc1cc(/C=N/Nc2nncc(-c3ccccc3)n2)ccc1O | -10.5% | 15µM* | -4.1% | 11.9%
Nc1c(Cl)ncnc1N/N=C/c1cccc(O)c1 | -25.9% | -7.1% | 37.6% | 56.2µM*
Cc1cc2cc(C(c3nnnn3Cc3ccco3)N3CCc4ccccc4C3)c(=O)[nH]c2cc1C (stereo not given) | 3.5% | -22.5% | ? | 11.2µM*
CCOc1ccccc1C(=O)N(Cc1ccco1)C1CCS(=O)(=O)C1 (stereo not given) | 12.1% | -8.3% | -9.1% | 50.1µM*
CCOC(CNc1ncnc2sc(-c3ccccc3)cc12)OCC | 17.9% | -1.9% | 13.8% | -17.9%
O=C(Nc1ccc(OC(F)(F)F)cc1)Nc1cccc([N+](=O)[O-])c1 | -9.7% | -0.9% | ? | ?
CCS(=O)(=O)Nc1cccc(C2=NN(S(=O)(=O)c3ccccc3)C(c3cccs3)C2)c1 (stereo not given) | 5.5% | 1.2% | ? | 20.8%
Cn1c(SCC(=O)N2CCc3ccccc32)nc2cccnc21 | -25.4% | 23.8µM* | -10.8% | 10.5%
COc1ccccc1-c1nn(-c2ccccc2)cc1C(=O)N1CCN(C(=O)c2ccco2)CC1 | -1.1% | -8.5% | -7.1% | .
COc1cccc(C(=O)Nc2c(C)nn(-c3ccccc3)c2C)c1 | 9.3% | -6.9% | -5.7% | 12.0%
SMILES | VDR inh | PLK1 PBD block | ALOX12 inh | Sfp inh
CCc1nc2ccc(C(=O)NCc3ccccc3OC)cn2c1N(C)Cc1ccc(N(C)C)cc1 | . | -7.1% | 8.2% | .
Cc1cc(NC(=O)C(C)(C)C)no1 | -6.2% | -9.5% | 4.6% | 4.0%
CC(=O)c1ccc(NC(=O)N[C@H]2CO[C@H]3[C@@H]2OC[C@H]3OCC(N)=O)cc1 | . | . | 36.4%[176 µM] | .
CC(=O)Nc1ccc(-c2csc(NCc3ccccc3)n2)cc1 | -18.0% | -16.2% | ? | -13.4%
O=C(NC1CC1)C1CCN(C(=O)c2ncn3c2COC(c2ccc(F)cc2)C3)CC1 (stereo not given) | . | . | -2.6% | .
CCOc1ccc(S(=O)(=O)N(CC(=O)NCc2cccnc2)c2ccc(C)cc2)cc1 | -6.6% | -16.0% | -5.8% | 3.2%
COc1ccc(S(=O)(=O)NCC2CCCN(Cc3ccc(C)o3)C2)cc1 (stereo not given) | 0.4% | -14.4% | -12.0% | -24.7%
O=C(COC(=O)c1ccccc1Nc1ccccc1)Nc1ccccc1 | -0.3% | -7.3% | -17.6% | -5.5%

Compound activity deposited in PubChem by National Center for Advancing Translational Sciences (NCATS).
